The values below come from ChEMBL document CHEMBL1961873, “Compounds: GSK PKIS; Assays: Nanosyn kinase panel” (2012).

Assay [1] concerns the target T1, Mitogen-activated protein kinase 12 (Homo sapiens) (UniProt P53778).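 Also: values are averaged p38gamma kinase inhibition readings, compounds tested at 1 µM.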
T1 sequence (whole entry): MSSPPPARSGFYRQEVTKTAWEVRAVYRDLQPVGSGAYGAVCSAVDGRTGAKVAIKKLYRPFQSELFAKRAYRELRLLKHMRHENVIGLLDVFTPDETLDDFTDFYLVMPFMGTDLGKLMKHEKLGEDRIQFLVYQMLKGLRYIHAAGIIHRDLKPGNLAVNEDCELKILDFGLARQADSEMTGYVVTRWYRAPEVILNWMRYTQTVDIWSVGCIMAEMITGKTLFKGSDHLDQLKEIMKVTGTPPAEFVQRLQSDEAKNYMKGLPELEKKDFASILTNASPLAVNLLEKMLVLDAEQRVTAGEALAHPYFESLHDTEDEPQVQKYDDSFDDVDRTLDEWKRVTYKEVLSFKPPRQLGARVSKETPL
The conditions noted are these: at 1 µM.

Assay [2] has as its target SRSF protein kinase 1 (Homo sapiens) (UniProt Q96SB4). The following applies: at 0.1 µM.
The target is the same in assay [3]. The conditions noted are these: at 1 µM.
Assay [4] has as its target Phosphatidylinositol 4,5-bisphosphate 3-kinase catalytic subunit alpha isoform (Homo sapiens) (UniProt P42336). The following applies: at 0.1 µM.
The target is the same in assay [5]. The conditions noted are these: at 1 µM.
The target of assay [6] is T2, Phosphatidylinositol 4,5-bisphosphate 3-kinase catalytic subunit delta isoform (Homo sapiens) (UniProt O00329).
T2 sequence (whole entry): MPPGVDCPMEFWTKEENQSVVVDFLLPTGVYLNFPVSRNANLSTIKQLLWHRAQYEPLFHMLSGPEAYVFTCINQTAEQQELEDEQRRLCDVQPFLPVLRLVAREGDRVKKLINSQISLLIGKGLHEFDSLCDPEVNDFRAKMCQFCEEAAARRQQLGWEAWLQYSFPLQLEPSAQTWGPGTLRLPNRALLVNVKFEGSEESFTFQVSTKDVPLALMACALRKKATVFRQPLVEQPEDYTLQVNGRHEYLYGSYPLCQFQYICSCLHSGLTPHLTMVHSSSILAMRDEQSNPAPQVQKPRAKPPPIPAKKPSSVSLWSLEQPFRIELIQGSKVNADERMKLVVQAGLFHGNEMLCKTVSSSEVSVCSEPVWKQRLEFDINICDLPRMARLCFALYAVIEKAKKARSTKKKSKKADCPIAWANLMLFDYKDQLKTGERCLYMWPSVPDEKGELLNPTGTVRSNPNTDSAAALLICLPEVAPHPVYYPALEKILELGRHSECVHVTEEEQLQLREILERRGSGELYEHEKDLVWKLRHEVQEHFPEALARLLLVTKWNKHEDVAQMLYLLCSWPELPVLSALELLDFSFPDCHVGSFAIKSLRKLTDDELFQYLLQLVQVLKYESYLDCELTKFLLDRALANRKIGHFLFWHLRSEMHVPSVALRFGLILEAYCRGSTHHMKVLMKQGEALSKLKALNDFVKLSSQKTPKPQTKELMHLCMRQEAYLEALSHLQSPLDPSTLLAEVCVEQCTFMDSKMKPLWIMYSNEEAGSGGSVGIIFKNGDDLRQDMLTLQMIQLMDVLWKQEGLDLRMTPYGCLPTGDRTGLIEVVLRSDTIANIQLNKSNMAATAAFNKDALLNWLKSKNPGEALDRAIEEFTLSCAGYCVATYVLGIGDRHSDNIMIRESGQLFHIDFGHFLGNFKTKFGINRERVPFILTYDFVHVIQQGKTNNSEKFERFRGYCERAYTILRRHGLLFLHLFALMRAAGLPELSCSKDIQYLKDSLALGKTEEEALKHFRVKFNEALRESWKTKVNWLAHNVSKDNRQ
The following applies: at 0.1 µM.

In assay [7] the target is T2, Phosphatidylinositol 4,5-bisphosphate 3-kinase catalytic subunit delta isoform (Homo sapiens). The following applies: at 1 µM.
The target of assay [8] is Phosphatidylinositol 4-kinase beta (Homo sapiens) (UniProt Q9UBF8). The conditions noted are these: at 0.1 µM.
Phosphatidylinositol 4-kinase beta (Homo sapiens), sequence (Q9UBF8 2-816 limits assumed): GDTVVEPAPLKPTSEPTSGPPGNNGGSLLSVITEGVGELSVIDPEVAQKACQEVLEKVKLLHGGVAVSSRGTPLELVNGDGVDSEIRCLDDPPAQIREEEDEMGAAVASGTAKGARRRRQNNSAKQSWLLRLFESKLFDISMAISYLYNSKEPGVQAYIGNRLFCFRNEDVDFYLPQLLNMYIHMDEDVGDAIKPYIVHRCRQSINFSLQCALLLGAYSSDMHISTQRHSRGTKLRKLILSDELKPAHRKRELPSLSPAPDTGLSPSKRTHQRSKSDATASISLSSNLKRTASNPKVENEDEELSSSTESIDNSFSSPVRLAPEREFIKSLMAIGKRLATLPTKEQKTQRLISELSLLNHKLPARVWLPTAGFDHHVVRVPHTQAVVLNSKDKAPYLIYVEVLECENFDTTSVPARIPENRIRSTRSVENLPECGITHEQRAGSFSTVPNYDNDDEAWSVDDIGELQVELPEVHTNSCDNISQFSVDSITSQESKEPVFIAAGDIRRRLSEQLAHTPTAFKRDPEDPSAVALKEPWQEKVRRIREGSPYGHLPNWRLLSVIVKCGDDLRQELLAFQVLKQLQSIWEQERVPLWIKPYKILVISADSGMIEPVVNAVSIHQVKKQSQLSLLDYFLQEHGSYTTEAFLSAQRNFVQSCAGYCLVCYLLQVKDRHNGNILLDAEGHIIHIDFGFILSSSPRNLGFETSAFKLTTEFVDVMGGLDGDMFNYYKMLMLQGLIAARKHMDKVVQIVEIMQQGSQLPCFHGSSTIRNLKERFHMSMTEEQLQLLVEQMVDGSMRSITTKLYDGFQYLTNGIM
Assay [9] shares this target. The following applies: at 1 µM.
Assay [10] deals with Sphingosine kinase 1 (Homo sapiens) (UniProt Q9NYA1). The conditions noted are these: at 0.1 µM.
Sphingosine kinase 1 (Homo sapiens), sequence (Q9NYA1 whole entry): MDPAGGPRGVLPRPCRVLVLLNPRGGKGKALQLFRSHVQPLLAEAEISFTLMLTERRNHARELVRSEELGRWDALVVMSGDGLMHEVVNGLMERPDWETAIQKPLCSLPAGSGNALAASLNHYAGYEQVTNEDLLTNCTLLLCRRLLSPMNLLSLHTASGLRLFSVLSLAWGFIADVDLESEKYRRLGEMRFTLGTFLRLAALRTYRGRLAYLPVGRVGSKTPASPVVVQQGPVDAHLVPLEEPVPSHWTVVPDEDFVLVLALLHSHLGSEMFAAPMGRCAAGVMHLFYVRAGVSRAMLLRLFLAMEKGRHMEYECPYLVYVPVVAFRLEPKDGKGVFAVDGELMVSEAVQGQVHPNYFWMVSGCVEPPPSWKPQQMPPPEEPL
Assay [11] has the same target. The conditions noted are these: at 1 µM.
The target of assay [12] is T3, Sphingosine kinase 2 (Homo sapiens) (UniProt Q9NRA0).
T3 sequence (whole entry): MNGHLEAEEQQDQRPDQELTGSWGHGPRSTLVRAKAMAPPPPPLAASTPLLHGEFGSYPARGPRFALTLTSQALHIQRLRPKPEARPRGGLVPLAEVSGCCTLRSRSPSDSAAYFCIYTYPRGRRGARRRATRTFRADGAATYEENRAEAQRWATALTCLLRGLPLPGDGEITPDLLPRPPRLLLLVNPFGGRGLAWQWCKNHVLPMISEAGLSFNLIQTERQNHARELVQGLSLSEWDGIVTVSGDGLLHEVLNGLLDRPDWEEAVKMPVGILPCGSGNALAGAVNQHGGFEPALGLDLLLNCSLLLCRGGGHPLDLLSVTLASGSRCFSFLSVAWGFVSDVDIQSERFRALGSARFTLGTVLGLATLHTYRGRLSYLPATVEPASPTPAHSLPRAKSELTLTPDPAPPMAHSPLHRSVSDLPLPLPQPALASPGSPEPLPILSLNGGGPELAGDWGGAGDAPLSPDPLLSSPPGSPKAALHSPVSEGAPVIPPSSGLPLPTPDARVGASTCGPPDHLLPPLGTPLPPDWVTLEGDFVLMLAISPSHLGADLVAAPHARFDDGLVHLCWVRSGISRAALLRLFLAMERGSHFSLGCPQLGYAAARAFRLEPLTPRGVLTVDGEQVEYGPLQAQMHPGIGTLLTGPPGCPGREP
The following applies: at 0.1 µM.

The target in assay [13] is T3, Sphingosine kinase 2 (Homo sapiens). The conditions noted are these: at 1 µM.
Assay [14] addresses Casein kinase II subunit alpha (Homo sapiens) (UniProt P68400). The following applies: at 0.1 µM.
Assay [15] has the same target. The following applies: at 1 µM.
The target of assay [16] is T4, Inhibitor of nuclear factor kappa-B kinase subunit alpha (Homo sapiens) (UniProt O15111).
T4 sequence (whole entry): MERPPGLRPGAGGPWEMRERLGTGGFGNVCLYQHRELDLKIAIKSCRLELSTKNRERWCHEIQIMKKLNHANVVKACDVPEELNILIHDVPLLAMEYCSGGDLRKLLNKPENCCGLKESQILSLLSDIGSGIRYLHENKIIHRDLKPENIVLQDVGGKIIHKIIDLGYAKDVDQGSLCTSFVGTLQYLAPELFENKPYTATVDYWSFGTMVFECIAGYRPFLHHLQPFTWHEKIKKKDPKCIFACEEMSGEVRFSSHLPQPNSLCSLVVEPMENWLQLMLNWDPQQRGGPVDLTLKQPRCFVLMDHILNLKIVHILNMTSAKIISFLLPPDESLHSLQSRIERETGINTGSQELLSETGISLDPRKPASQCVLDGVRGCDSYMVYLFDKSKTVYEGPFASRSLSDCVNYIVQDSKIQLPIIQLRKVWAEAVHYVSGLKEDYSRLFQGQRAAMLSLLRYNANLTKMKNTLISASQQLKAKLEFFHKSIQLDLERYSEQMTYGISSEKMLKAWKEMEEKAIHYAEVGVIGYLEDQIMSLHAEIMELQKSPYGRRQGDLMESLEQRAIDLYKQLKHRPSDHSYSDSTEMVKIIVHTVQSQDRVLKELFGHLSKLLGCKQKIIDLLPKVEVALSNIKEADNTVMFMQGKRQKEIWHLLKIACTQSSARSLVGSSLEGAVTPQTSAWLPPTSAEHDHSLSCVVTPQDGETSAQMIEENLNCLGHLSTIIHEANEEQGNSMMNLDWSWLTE
The conditions noted are these: at 0.1 µM.

In assay [17] the target is T4, Inhibitor of nuclear factor kappa-B kinase subunit alpha (Homo sapiens). The following applies: at 1 µM.
The target in assay [18] is T5, Inhibitor of nuclear factor kappa-B kinase subunit beta (Homo sapiens) (UniProt O14920).
T5 sequence (whole entry): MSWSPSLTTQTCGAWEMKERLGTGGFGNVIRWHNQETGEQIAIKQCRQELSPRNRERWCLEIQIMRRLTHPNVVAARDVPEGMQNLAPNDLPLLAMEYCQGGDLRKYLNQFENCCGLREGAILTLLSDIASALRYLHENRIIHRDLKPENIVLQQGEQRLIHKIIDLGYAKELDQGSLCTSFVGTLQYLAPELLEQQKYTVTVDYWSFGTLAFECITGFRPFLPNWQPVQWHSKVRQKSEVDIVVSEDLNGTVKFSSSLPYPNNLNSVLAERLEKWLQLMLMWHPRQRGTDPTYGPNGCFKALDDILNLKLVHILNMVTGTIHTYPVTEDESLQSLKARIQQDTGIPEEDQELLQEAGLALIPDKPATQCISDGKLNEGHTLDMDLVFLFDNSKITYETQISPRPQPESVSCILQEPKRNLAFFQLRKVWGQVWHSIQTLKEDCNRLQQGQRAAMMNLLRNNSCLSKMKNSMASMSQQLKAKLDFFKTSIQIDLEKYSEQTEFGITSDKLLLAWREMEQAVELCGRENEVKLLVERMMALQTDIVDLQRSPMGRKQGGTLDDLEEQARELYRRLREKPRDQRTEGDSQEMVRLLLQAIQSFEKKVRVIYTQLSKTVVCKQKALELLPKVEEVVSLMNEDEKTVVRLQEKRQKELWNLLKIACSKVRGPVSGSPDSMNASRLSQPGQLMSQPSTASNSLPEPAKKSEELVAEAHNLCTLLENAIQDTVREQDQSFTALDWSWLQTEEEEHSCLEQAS
The following applies: at 0.1 µM.

The target of assay [19] is T5, Inhibitor of nuclear factor kappa-B kinase subunit beta (Homo sapiens). The following applies: at 1 µM.
Assay [20] has as its target T6, Inhibitor of nuclear factor kappa-B kinase subunit epsilon (Homo sapiens) (UniProt Q14164).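 Also: mean inhibition of IKKε reported, from the GSK PKIS dataset.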
T6 sequence (whole entry): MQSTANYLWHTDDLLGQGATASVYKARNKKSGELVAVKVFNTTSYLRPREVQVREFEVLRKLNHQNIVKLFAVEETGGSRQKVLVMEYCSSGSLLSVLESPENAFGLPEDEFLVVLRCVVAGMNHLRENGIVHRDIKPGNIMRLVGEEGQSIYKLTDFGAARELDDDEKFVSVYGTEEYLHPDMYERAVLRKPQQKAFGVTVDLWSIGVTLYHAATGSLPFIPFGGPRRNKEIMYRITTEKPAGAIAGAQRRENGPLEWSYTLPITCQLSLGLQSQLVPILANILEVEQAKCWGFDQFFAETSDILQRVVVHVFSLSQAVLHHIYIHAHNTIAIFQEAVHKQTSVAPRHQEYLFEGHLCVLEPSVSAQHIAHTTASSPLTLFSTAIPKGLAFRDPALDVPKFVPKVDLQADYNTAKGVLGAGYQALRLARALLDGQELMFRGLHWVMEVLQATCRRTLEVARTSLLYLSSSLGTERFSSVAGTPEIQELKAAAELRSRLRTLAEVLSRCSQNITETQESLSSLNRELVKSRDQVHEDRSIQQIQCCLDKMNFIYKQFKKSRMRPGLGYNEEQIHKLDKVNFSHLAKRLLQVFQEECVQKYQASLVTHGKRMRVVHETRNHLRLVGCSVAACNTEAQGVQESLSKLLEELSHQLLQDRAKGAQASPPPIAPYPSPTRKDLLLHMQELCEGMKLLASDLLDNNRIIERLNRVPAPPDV
The conditions noted are these: at 0.1 µM.

Casein kinase II subunit alpha (Homo sapiens), sequence (P68400 whole entry, looked up): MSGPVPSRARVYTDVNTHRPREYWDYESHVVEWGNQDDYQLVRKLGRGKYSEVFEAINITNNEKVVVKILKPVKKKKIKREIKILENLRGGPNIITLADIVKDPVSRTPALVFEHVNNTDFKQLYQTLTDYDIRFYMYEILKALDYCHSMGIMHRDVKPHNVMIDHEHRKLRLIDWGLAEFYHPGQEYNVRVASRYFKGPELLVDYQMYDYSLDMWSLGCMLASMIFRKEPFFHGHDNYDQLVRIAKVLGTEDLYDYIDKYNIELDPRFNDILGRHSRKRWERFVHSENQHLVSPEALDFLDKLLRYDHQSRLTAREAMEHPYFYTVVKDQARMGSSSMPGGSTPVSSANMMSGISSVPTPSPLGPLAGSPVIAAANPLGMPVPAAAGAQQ
Phosphatidylinositol 4,5-bisphosphate 3-kinase catalytic subunit alpha isoform (Homo sapiens), sequence (P42336 whole entry, canonical isoform): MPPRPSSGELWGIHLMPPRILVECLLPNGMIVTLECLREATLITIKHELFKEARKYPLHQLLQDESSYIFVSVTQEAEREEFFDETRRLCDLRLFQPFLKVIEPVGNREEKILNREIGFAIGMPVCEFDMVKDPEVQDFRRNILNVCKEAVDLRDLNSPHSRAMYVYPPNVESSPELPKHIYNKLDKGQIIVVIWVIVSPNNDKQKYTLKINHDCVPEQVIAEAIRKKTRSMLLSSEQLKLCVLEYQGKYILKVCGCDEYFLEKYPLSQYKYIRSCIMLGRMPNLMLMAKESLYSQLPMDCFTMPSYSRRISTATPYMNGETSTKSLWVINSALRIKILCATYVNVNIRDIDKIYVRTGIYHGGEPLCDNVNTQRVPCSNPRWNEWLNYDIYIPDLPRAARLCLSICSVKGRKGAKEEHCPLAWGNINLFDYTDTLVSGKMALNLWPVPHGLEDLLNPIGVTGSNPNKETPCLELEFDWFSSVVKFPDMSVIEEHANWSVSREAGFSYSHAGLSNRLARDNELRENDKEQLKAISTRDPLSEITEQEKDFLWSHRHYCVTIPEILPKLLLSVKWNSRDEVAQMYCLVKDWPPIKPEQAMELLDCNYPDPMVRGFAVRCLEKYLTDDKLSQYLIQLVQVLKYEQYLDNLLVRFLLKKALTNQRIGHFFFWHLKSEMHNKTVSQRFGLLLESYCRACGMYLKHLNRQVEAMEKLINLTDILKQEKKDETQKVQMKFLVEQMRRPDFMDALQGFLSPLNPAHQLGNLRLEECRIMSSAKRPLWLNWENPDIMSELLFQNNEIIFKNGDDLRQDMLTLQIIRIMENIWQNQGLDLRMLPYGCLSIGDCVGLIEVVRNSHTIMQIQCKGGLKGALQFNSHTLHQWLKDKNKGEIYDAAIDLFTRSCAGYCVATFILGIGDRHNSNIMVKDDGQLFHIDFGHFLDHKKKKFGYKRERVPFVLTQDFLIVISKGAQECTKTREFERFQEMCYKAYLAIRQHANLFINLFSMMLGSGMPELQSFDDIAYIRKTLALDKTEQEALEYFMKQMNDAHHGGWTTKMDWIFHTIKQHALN
SRSF protein kinase 1 (Homo sapiens), sequence (Q96SB4 whole entry): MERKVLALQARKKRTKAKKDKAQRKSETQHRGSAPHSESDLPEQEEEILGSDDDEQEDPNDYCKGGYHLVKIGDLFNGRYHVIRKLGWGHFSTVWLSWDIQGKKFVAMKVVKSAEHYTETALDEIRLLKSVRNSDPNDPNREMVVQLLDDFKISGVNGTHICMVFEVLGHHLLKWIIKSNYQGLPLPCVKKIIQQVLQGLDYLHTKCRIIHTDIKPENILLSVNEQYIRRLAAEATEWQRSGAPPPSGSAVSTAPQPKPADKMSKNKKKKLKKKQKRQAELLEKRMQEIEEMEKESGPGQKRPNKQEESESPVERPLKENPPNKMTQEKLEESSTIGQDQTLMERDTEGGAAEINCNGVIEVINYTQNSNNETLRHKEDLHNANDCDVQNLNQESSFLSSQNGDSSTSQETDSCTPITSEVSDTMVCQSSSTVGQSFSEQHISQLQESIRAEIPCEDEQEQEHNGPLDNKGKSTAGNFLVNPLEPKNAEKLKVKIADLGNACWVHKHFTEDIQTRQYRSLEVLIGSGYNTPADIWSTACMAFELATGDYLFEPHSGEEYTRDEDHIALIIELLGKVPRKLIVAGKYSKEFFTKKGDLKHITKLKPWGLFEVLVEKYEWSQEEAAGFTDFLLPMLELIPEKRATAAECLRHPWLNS

Usually inhibition stands for the change of the read-out against control, counted positive when it falls. With `COC(=O)Nc1nc2cc(Oc3cccc(NC(=O)Nc4cc(C(F)(F)F)ccc4F)c3)ccc2[nH]1`, the inhibition in assay [1] was -0.42%; in assay [2] it was -0.98%; in [3], -3.74%; in assay [4], -3.27%; in assay [5], -1.03%; in assay [6], 0.19%. Moreover, the inhibition is 0.17% in assay [7]; 1.18% in assay [8]; 0.44% in assay [9]; -0.62% in assay [10]; 2.3% in assay [11]; 0% in assay [12]. In addition, the inhibition is 0.65% in assay [13]; -0.44% in assay [14]; -0.84% in [15]; -3.67% in assay [16]; 4.99% in assay [17]; 0.52% in [18]. Moreover, the inhibition was found to be 1.91% in assay [19] and 1.54% in assay [20].
Turning to `COc1cc2ncn(-c3cc(O[C@H](C)c4ccccc4Cl)c(C(N)=O)s3)c2cc1OC`, the inhibition worked out at 3.72% in assay [1]; 0.35% in [2]; 7.77% in assay [3]; 7.21% in [4]; 36.1% in assay [5]; 13.6% in assay [6]. In addition, the inhibition is 59.9% in assay [7]; 2.43% in assay [8]; -0.59% in [9]; 1.83% in assay [10]; -3.88% in assay [11]; 0.33% in [12]. Further, the inhibition is -2.47% in assay [13]; 5.76% in assay [14]; 19.5% in assay [15]; 6.13% in assay [16]; 9.16% in assay [17]; 3.99% in assay [18]. Besides, the inhibition in [19] was determined as 6.57%; in [20], 8.51%.
`CC1=C(C(=O)Nc2ccc3[nH]ncc3c2)C(c2ccc(F)cc2)NC(=O)N1` (stereo not given): the inhibition was 1.7% in assay [1]; -0.16% in assay [2]; -1.24% in [3]; 2.51% in [4]; 5.96% in assay [5]; 2.41% in assay [6]. The inhibition in [7] is 3.62%; in [8], 1.44%; in assay [9], 1.28%; in assay [10] it was 1.05%; in [11], -2.09%; in assay [12], -0.06%. For the same molecule, the inhibition was -0.16% in [13]; 1.87% in [14]; 0.86% in [15]; 0.45% in assay [16]; 7.79% in [17]; 1.68% in [18]. Besides, the inhibition came to 1.73% in assay [19] and 1.7% in assay [20].
